The list is not random: actives were taken first. Their share in the collection is about 4.7%.
NTMT1 inhibitor: inhibitors of human N-terminal methyltransferase NTMT1. Potency, µM (highest dose often 114 µM), without a hit: top-dose activity change, negative = inhibition, hits mostly inhibitors. actives 2.5% (n = 59,000). Q9BV86. NTMT1 MTase-Glo SAH luminescence, purified enzyme;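 further: potency means the concentration at half of the fitted maximal effect; plate controls were DMSO vehicle for no effect and no enzyme for full effect; nearly all actives have a fitted effect of over 65% in size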
Target sequence (Q9BV86 whole entry, looked up): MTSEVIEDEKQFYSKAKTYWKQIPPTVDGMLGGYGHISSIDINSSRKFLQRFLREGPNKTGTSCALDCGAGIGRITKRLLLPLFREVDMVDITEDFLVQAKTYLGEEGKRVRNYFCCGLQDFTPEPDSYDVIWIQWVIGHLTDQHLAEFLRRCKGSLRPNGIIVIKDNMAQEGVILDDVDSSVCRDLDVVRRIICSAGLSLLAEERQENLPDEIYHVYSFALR
HTT-AS act: HTT-AS promoter activation. AID 1508624. actives 0.24% (n = 48,000). Potency, µM (series often up to 57.5 µM), for inactives: at the highest dose activity change, positive = activation, most hits filed as activators. HEK293 HTT-AS promoter firefly luciferase reporter, 24 h; response scale: percent change from vehicle, -100% = no light; further: potency means the concentration at half of the fitted maximal effect; nearly all actives have a fitted effect of over 55% in size
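HEK293 Fluc reporter, 2,500 cells/well, 24 h pre-culture; cpds up to 57.5 uM final, 24 h 37 degrees C; Dual-Glo, 10 min RT; normalized vehicle = 0%, zero RLU = -100%.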
GPR32 ag: GPR32 (DRV1) agonism, beta-arrestin recruitment | activation, % at 76.9 µM | actives 2.5% (n = 48,000) | O75388 | CHO-K1 GPR32 beta-arrestin PathHunter luminescence, 90 min; zero percent set by DMSO-only wells;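 active means activation of at least 60% and not above a set upper limit, about 1 call in 100 departs from these limits; inconclusive means activation of 40% to 60%, or above that upper limit; inactive means activation under 40%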; further: 0% is about no effect
Target sequence (O75388 whole entry, looked up): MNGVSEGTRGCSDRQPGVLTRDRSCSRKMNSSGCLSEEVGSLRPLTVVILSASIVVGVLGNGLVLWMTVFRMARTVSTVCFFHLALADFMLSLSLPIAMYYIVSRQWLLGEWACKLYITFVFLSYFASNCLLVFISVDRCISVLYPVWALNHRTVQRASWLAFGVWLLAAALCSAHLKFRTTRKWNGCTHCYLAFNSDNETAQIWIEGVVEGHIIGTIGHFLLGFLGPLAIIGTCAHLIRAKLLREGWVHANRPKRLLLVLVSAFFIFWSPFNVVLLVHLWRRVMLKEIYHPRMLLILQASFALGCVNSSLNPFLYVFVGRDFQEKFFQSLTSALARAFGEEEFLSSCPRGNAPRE
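Readings come from a cell-based beta-arrestin complementation format: CHO-K1 GPR32 stable cells (2,500/well) treated 90 min with compounds, then beta-Gal substrate added for 1 h before chemiluminescence imaging.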
HTT promoter inh: inhibitors of huntingtin promoter activity; actives 0.93% (n = 48,000); AID 1508623; HEK293 HTT promoter firefly luciferase reporter, 24 h; Potency, µM (titrated, usually from 57.5 µM), for inactives: top-dose activity change, negative = inhibition, usual class: inhibitors; further: potency means the concentration at half of the fitted maximal effect; nearly all actives have a fitted effect of over 50% in size
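Firefly luciferase signal from promoter-reporter HEK293 cells was scaled between vehicle (0%) and zero RLU (-100%). Compounds were tested at final concentrations of up to 57.5 uM over 24 h at 37 degrees C. PTC124 at 50 uM final served as control inhibitor.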
FH mod: Identification of activators of human fumarate hydratase by quantitative high-throughput screening | Fumarate hydratase, mitochondrial (Homo sapiens), P07954 | FH coupled MDH/diaphorase resazurin fluorescence, 15 min | Potency, µM (top dose mostly 79.9 µM), for inactives: at the highest dose activity change, negative = inhibition, most hits filed as inhibitors | actives 0.22% (n = 54,000); further: potency means the concentration at half of the fitted maximal effect; on the % scale 0 is the no-effect control and ±100 the full control effect; the screen sought activators but most active calls are inhibition curves; nearly all actives have a fitted effect of over 45% in size
* = called active by the depositor; ! = not confirmed by another sample; [ ] = dose if it differs, or a comment. Unless noted, the call rests on the fitted dose curve; in most records, active means well fitted curve in the direction sought with a large enough effect; inconclusive means small, poorly fitted or top-dose-only effect, or another doubt; inactive means no such curve, though single readings can be large; an effect the other way counts as inactive or inconclusive.

Screening CCc1ccc(OCC(=O)Nc2ncn[nH]2)c(Br)c1 returned NTMT1 inhibitor -9.4%, HTT-AS act 25.1µM*, GPR32 ag 2.0, HTT promoter inh 54.5% and FH mod 1.9%.
`CCc1cccc(-n2c(=O)c3cccnc3n2CC(=O)NCc2ccccc2)c1` gave NTMT1 inhibitor 11.5%, HTT-AS act -18.0%, GPR32 ag -27.6, HTT promoter inh -26.2% and FH mod -22.6%.
Screening COc1ccc(OC)c(CCNC(=O)c2ccc3[nH]c(C)c(C)c3c2)c1 returned NTMT1 inhibitor -5.6%, HTT-AS act -22.9%, GPR32 ag -7.0, HTT promoter inh -13.5% and FH mod -19.9%.
CCc1nn(CC(=O)NC(C)CC)c(=O)c2cc3occc3n12 (centres undefined) was read as NTMT1 inhibitor -1.5%, HTT-AS act -6.6%, GPR32 ag 2.0, HTT promoter inh -17.6% and FH mod -5.9%.
Screening CCOC(=O)c1ccc(NC(=O)CN2C(=O)C(C)(C)c3ccccc32)cc1 returned NTMT1 inhibitor 6.7%, HTT-AS act -34.4%, GPR32 ag 109.3*, HTT promoter inh inconclusive and FH mod -2.9%.
Screening CC(=O)c1c(C)oc2ccc(N(C(=O)Oc3ccccc3)S(=O)(=O)c3ccc(Br)cc3)cc12 returned GPR32 ag -14.1.
Screening O=C(Nc1ccc(C(=O)Nc2nccs2)cc1)c1ccc2ccccc2c1 returned NTMT1 inhibitor -6.8%.
CO[C@H]1C=CC=C(C)C(=O)NC2=CC(=O)C(NCCN(C)C)=C(C[C@@H](C)C[C@H](OC)[C@@H](O)[C@@H](C)C=C(C)[C@@H]1OC(N)=O)C2=O was read as NTMT1 inhibitor 27.1µM*, HTT-AS act -91.7%, HTT promoter inh inconclusive and FH mod -17.6%[53.3 µM].
Screening CCc1ccc(NC(=O)C2CCCN(S(=O)(=O)c3cccc4nonc34)C2)cc1 (centres undefined) returned NTMT1 inhibitor -1.1%, HTT-AS act -14.9%, GPR32 ag 89.0*, HTT promoter inh -6.2% and FH mod 2.2%.
For COc1ccccc1OCc1nc(-c2cccc(C)c2)no1 the results were NTMT1 inhibitor 8.3%, HTT-AS act 10µM*, GPR32 ag 76.8*, HTT promoter inh 68.8% and FH mod -28.2%.
For CCc1ccc(NC(=O)c2ccc(F)c(S(=O)(=O)N3CCC4(CC3)OCCO4)c2)cc1 the results were NTMT1 inhibitor -6.4%, HTT-AS act -24.8%, GPR32 ag 0.1, HTT promoter inh 15.8µM* and FH mod -20.8%.
Screening CC(C)(C#CCSc1nnc(-c2cccc3ccccc23)o1)OC(=O)c1ccc(F)cc1 returned NTMT1 inhibitor 4.9%.
For CCCc1oc2ccc(NS(=O)(=O)c3ccc(OC)cc3)cc2c1C(=O)OCC the results were NTMT1 inhibitor inconclusive, HTT-AS act -48.2%, GPR32 ag -16.9, HTT promoter inh inconclusive and FH mod inconclusive.
`O=C(CSc1ncccc1C(=O)Oc1ccccc1Cl)Nc1ccccc1Cl` gave NTMT1 inhibitor 21.8%, HTT-AS act 7.2%, GPR32 ag -23.5, HTT promoter inh 6.7% and FH mod -10.4%.
`Brc1c(Br)c(Br)c2n[nH]nc2c1Br` gave NTMT1 inhibitor 11.2µM*, GPR32 ag 27.8 and FH mod 31.6µM*.
CCC[C@H](NC(=O)[C@@H]1[C@H]2CCC[C@H]2CN1C(=O)[C@@H](NC(=O)[C@@H](NC(=O)c1cnccn1)C1CCCCC1)C(C)(C)C)C(=O)C(=O)NC1CC1 was read as NTMT1 inhibitor 44.7µM*.
For CCOc1ccc(Nc2ncnc3c2nc2n3CCCC2)cc1 the results were NTMT1 inhibitor inconclusive, HTT-AS act inconclusive, GPR32 ag 12.3, HTT promoter inh -10.4% and FH mod -6.3%.
`CC[C@@H]([C@H](C)O)n1ncn(-c2ccc(N3CCN(c4ccc(OC[C@@H]5CO[C@@](Cn6cncn6)(c6ccc(F)cc6F)C5)cc4)CC3)cc2)c1=O` gave NTMT1 inhibitor -9.1%[57.5 µM], HTT-AS act -10.9%, GPR32 ag 67.7*, HTT promoter inh 1.1% and FH mod -2.1%[53.3 µM].
For Cc1[nH]c(=O)[nH]c(=O)c1S(=O)(=O)N1CCN(c2cccc(Cl)c2)CC1 the results were NTMT1 inhibitor -13.9%, HTT-AS act -3.7%, GPR32 ag 9.3, HTT promoter inh -1.1% and FH mod 0.3%.
`O=C(c1ccc(F)c(F)c1Nc1ccc(I)cc1F)N1CC(O)([C@@H]2CCCCN2)C1` gave NTMT1 inhibitor 31.6µM*! and FH mod -1.6%.
CCOC(=O)c1ccc(NC(=O)CC2Nc3cc(C)c(C)cc3NC2=O)cc1 (centres undefined) was read as NTMT1 inhibitor 0.2%, HTT-AS act -89.9%, GPR32 ag -33.3, HTT promoter inh 8.91µM* and FH mod -6.6%.
`C=C1CC23CC1CCC2C12OC(=O)C(C)(C(O)C(O)C1O)C2C3C(=O)O` (centres undefined) gave NTMT1 inhibitor -9.7%[29.8 µM] and FH mod 1.6%[53.3 µM].
Screening COc1nnc(-c2ccc(N3CCCCC3)c(NC(=O)c3ccc(C)cc3)c2)c2ccccc12 returned NTMT1 inhibitor -1.0%, HTT-AS act -18.7%, GPR32 ag 12.3, HTT promoter inh -16.0% and FH mod -4.9%.
Cc1nc(-c2ccc(F)cc2)sc1CCNC(=O)Cc1ccc(F)cc1 was read as NTMT1 inhibitor -9.1%, HTT-AS act -34.3%, GPR32 ag inconclusive, HTT promoter inh inconclusive and FH mod 0.0%.
Cc1cc(C)cc(NC(=O)c2cc(C)nc3c2c(C)nn3-c2ccccc2)c1 was read as NTMT1 inhibitor 8.7%, HTT-AS act -7.5%, GPR32 ag 24.7, HTT promoter inh -7.8% and FH mod -28.9%.
COc1cccc(C(=O)Nc2nc3c(s2)CCCC3)c1 was read as NTMT1 inhibitor 39.8µM*, HTT-AS act inconclusive, GPR32 ag -0.4, HTT promoter inh 14.9% and FH mod -31.4%.
CCc1ccccc1NC(=O)c1sc(-n2nc(C)c(Cc3ccc4c(c3)OCO4)c2C)nc1C was read as NTMT1 inhibitor 2.0%, HTT-AS act -5.3%, GPR32 ag -7.3, HTT promoter inh -6.2% and FH mod -21.9%.
`COc1cccc(NC(=O)C(=O)NCC(c2ccc3c(c2)OCO3)N2CCOCC2)c1` (centres undefined) gave NTMT1 inhibitor -12.4%, HTT-AS act 4.47µM*, GPR32 ag -9.7, HTT promoter inh 92.9% and FH mod -12.6%.
COc1ccccc1NC(=O)C(OC(=O)CNC(=O)c1ccccc1)c1ccccc1 (centres undefined) was read as NTMT1 inhibitor 6.9%.
For CCN(c1cc(C)cc(C)c1)S(=O)(=O)c1nnc(NC(=O)c2cccs2)s1 the results were NTMT1 inhibitor 10.7%, HTT-AS act -20.7%, GPR32 ag 33.7, HTT promoter inh -7.9% and FH mod -11.2%.

Source: PubChem
